# Only some compounds are listed: those with a hit (about 2.4% of all), similar ones and a draw of the others.
# POLB inh – blocks human DNA polymerase beta activity. P06746. Pol beta primer extension/strand displacement, fluorescence kinetic. Potency, µM (series often up to 114 µM), for the others: at the highest dose activity change, negative = inhibition, hits mostly inhibitors. 340,000 tested, 1.3% active. AID 485314; also: % is scaled to controls: 0 for no effect and ±100 for the full control effect
#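 Pol beta (10 nM) and compounds were preincubated 15 min at room temperature, then 50 nM substrate (final) started primer extension/strand displacement. Reads were taken at 0 and 10 min; concentration-response data were fitted to a four-parameter Hill equation.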
# FEN1 inh-1 – inhibitors of human flap endonuclease 1. AID 588795. Recombinant FEN1 flap cleavage, fluorescence, 15 min. Potency, µM (top dose mostly 114 µM), inactives show at the highest dose activity change, negative = inhibition, actives largely listed as inhibitors. 390,000 tested, 0.35% active. P39748; also: % is scaled to controls: 0 for no effect and ±100 for the full control effect; nearly all actives have a fitted effect of over 65% in size
#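 Quantitative HTS format: each compound was titrated, incubated with 10 nM nuclease for 15 min at room temperature, then challenged with flap substrate at 50 nM final. Signal change over 15 min gave concentration–effect curves.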
# Pol eta inh-1 – blocks human DNA polymerase eta activity. Q9Y253. recombinant Pol eta, fluorescent DNA replication assay. Potency, µM (series often up to 114 µM), without a hit: at the highest dose activity change, negative = inhibition, hits mostly inhibitors. 390,000 tested, 1.2% active. AID 588591; also: % is scaled to controls: 0 for no effect and ±100 for the full control effect
# Target sequence (Q9Y253 whole entry, looked up): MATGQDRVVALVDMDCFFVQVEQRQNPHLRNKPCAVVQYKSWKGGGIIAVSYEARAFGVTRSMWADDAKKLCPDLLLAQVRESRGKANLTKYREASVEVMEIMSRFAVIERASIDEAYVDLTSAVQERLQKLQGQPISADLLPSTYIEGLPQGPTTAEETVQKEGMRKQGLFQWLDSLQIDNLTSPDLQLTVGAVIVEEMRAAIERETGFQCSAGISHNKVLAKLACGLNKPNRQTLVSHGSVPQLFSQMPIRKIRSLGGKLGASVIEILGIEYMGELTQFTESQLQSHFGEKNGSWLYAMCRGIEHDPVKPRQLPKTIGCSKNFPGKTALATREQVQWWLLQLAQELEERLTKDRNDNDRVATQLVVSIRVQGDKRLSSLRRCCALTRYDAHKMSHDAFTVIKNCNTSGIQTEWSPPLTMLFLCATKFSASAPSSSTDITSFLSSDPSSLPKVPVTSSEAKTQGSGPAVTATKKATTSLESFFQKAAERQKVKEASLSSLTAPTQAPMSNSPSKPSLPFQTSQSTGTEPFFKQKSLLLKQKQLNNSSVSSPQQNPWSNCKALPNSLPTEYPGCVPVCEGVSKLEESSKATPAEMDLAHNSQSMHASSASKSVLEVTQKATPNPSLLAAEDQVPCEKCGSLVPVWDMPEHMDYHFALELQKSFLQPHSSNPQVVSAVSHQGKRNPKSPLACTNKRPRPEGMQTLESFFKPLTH
#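 Fluorescent replication assay: 50 nM final substrate added after a 15 min room-temperature compound preincubation with 10 nM enzyme. Signal taken at 0 min and again at 10 min.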
# WRN helicase inh-1 – WRN helicase (human) inhibition. AID 651768. WRN helicase unwinding, fluorescent forked duplex, kinetic. Potency, µM (highest dose often 114 µM), for inactives: at the top dose activity change, negative = inhibition, hits mostly inhibitors. 360,000 tested, 0.46% active. Q14191; also: % is scaled to controls: 0 for no effect and ±100 for the full control effect; nearly all actives have a fitted effect of over 55% in size
#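 Enzyme (20 nM final) and test compound sit together 15 min at room temperature before substrate addition. Substrate is a single-forked duplex oligonucleotide (100 nM) labelled with fluorophore and quencher, with 2 mM ATP; helicase unwinding raises red fluorescence, read kinetically.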
# Pol kappa inh-1 – blocks human DNA polymerase kappa activity. Q9UBT6. purified Pol kappa, fluorescent DNA synthesis assay, 10 min. Potency, µM (series often up to 107 µM), without a hit: at the highest dose activity, negative = inhibition, hits mostly inhibitors. 400,000 tested, 0.53% active. AID 588579; also: % is scaled to controls: 0 for no effect and ±100 for the full control effect
#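 Activity was followed as the change in fluorescence between reads at 0 and 10 min after starting the reaction with 50 nM substrate. Beforehand, 10 nM polymerase had been preincubated with compound for 15 min at room temperature.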
# POLI inh – blocks human DNA polymerase iota activity. 390,000 tested, 1% active. Pol iota fluorescent replication assay, 10 min. Q9UNA4. Potency, µM (highest dose often 115 µM), without a hit: top-dose activity, negative = inhibition, usual class: inhibitors
#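 Pol iota at 10 nM preincubated 15 min with compounds at room temperature; reaction started with fluorescent substrate, 50 nM final. Fluorescence read kinetically at 0 and 10 min; buffer-only wells as negative control.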
# TbPGK inh – TbPGK inhibition, hit validation | AID 686980 | TbPGK coupled GAPDH assay, Kinase-Glo luminescence | 500 tested, 79% active | shares compounds with Pol kappa inh-1 | Potency, µM (doses to about 57.5 µM), for the others: top-dose activity change, negative = inhibition, most hits filed as inhibitors; also: % is scaled to controls: 0 for no effect and ±100 for the full control effect; nearly all actives have a fitted effect of over 65% in size
# Pol iota confirm – Confirm cherry-picked inhibitors of human polymerase iota; shares compounds with Pol kappa inh-1; Pol iota primer extension, TAMRA/BHQ fluorescence; Potency, µM, hits mostly inhibitors; 1,500 tested, 77% active; AID 720496
# Pol kappa inh-2 – Pol kappa (human) inhibition, cherry-pick confirmation; shares compounds with Pol eta inh-1; purified Pol-kappa, fluorescent strand-displacement substrate; Potency, µM, actives largely listed as inhibitors; 920 tested, 76% active
# Pol eta inh-2 – Pol eta (human) inhibition, cherry-pick confirmation; shares compounds with Pol eta inh-1; Pol eta primer extension, TAMRA/BHQ fluorescence, 10 min; Potency, µM, hits mostly inhibitors; 2,600 tested, 64% active
# FEN1 inh-2 – confirmation of human FEN1 inhibitors; shares compounds with FEN1 inh-1; FEN1 flap cleavage, TAMRA/BHQ2 fluorogenic DNA substrate; Potency, µM, actives largely listed as inhibitors; 880 tested, 79% active; AID 720498; also: nearly all actives have a fitted effect of over 60% in size
# WRN helicase inh-2 – WRN helicase inhibition, cherry-pick retest. shares compounds with WRN helicase inh-1. WRN helicase DNA unwinding, fluorescence kinetic. Potency, µM (titrated, usually from 57.1 µM), for inactives: at the highest dose activity, negative = inhibition, most hits filed as inhibitors. 610 tested, 63% active. AID 720497; also: nearly all actives have a fitted effect of over 65% in size
# TO DNA binding – DNA binding via thiazole orange displacement; shares compounds with WRN helicase inh-1; thiazole orange DNA binding displacement, fluorescence; Potency, µM (titrated, usually from 57.1 µM), inactives show top-dose activity change, negative = inhibition, actives largely listed as inhibitors; 610 tested, 10% active; AID 720499;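 also: drop in dye fluorescence marks compound binding to DNA; % is scaled to controls: 0 for no effect and ±100 for the full control effect; nearly all actives have a fitted effect of over 60% in size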
# BLM helicase inh – counter-screen for WRN helicase inhibitors: human BLM helicase inhibition. AID 720503. Recombinant BLM helicase DNA unwinding, red fluorescence. Potency, µM (highest dose often 57.1 µM), without a hit: at the highest dose activity change, negative = inhibition, usual class: inhibitors. shares compounds with WRN helicase inh-1. 610 tested, 60% active; also: nearly all actives have a fitted effect of over 60% in size
# An asterisk follows results filed as active; i = inactive; ? = inconclusive; nt = not tested or not shown; [ ] = another dose, or the depositor's remark. Calls follow the shape of the dose curve; as a rule, active = well fitted curve in the direction sought with a large enough effect; inconclusive = small, poorly fitted or top-dose-only effect, or another doubt; inactive = no such curve, though single readings can be large; an effect the other way counts as inactive or inconclusive. Potency is read from the fitted curve at half-maximal effect.
SMILES,POLB inh,FEN1 inh-1,Pol eta inh-1,WRN helicase inh-1,Pol kappa inh-1,POLI inh,Pol iota confirm,Pol kappa inh-2,Pol eta inh-2,FEN1 inh-2,WRN helicase inh-2,TO DNA binding,BLM helicase inh,others
CCn1c(N)nc2c1c(=O)n(C)c(=O)n2C,-19%,8%,-1%,4%,5%,31%,nt,nt,nt,nt,nt,nt,nt,
COc1ccc(C(=O)Nc2nc3ccccc3[nH]2)cc1OC,25%,1%,-10%,10%,-12%,35%,nt,nt,nt,nt,nt,nt,nt,
CNC1CCC(c2ccc(Cl)c(Cl)c2)c2ccccc21 (configuration not stated),nt,nt,nt,nt,-6%[60.1 µM],nt,nt,nt,nt,nt,nt,nt,nt,
CCN(CC)CCCNc1nc2ccccc2c2[nH]c3ccc(OC)cc3c12,nt,3.5µM*,10µM*,25µM*,18µM*,18µM*,3*,3.4*,30*,2.7*,6.8µM*,?,?,
O=C(Nc1ccc(Cl)c(Cl)c1)Nc1nnc(-c2ccncc2)s1,?,-9%,?,?,?,?,?,nt,nt,nt,2.7µM*,45%,1.2µM*,
O=C1CCCC(O)=C1N=Nc1ccc(C(=O)O)cc1,2.8µM*,45µM*,3.2µM*,32µM*,20µM*,6.3µM*,6*,nt,4.8*,?,7.6µM*,?,12µM*,TbPGK inh=9.2µM*
O=C(O)c1cccc(-n2cccc2/C=N/O)c1,13µM*,?,3.2µM*,?,35µM*,11µM*,19*,nt,30*,nt,24µM*,0%,19µM*,
CCOC(=O)c1ccc(NC(=O)C(C)N(c2ccc(OCC)cc2)S(C)(=O)=O)cc1 (configuration not stated),-14%,-5%,-19%,nt,-4%,-1%,nt,nt,nt,nt,nt,nt,nt,
COc1cccc(-c2ccc3nnc(SCC(=O)Nc4ccc(NC(C)=O)cc4)n3n2)c1,nt,-27%,?,?,-11%,?,?,nt,?,nt,nt,nt,nt,
O=C(O)c1ccc2nc(-c3cc4cccc(O)c4oc3=O)[nH]c2c1,8.9µM*,28µM*,nt,nt,?,?,24*,27*,21*,43*,11µM*,19µM*,3µM*,
O=C(Cn1nc2c(cc1=O)CCCC2)Nc1ccc(F)cc1F,11%,-6%,-26%,nt,-4%[60.1 µM],33%,nt,nt,nt,nt,nt,nt,nt,
Cc1cc(C)c2nc(-c3ccccn3)cc(C(=O)Nc3ccc(S(=O)(=O)Nc4onc(C)c4C)cc3)c2c1,?,?,8.9µM*,40µM*,?,8.9µM*,21*,nt,8.5*,nt,15µM*,?,6.8µM*,
CCOC(=O)C1CCCN(C(=O)c2cc(-c3ccco3)nc3ccccc23)C1 (configuration not stated),nt,56µM*,3.2µM*,32µM*,22µM*,3.5µM*,19*,9.5*,19*,nt,14µM*,?,1.7µM*,TbPGK inh=10µM*
CCC1Nc2ncnc(N3CCOCC3)c2N(Cc2ccccc2)C1=O (configuration not stated),nt,-6%,0%,-2%,-2%,1%,nt,nt,nt,nt,nt,nt,nt,
CCN(c1ccccc1)S(=O)(=O)c1nnc(NC(=O)C2CCCCC2)s1,-25%,4%,-16%,nt,-4%,-7%,nt,nt,nt,nt,nt,nt,nt,
O=C(O)c1cc(N2N=C(C(F)(F)F)/C(=C/C=C/c3ccco3)C2=O)ccc1Cl,0.63µM*,3.2µM*,-99%,0.84µM*,1.1µM*,1.1µM*,0.75*,0.12*,0.67*,3.8*,1.4µM*,-14%,0.61µM*,TbPGK inh=0.58µM*
O=C(C[C@@H]1CC[C@@H]2[C@H](COC[C@H](O)CN2C(=O)Nc2ccc(F)cc2)O1)NCCc1ccncc1,nt,nt,nt,-3%,nt,nt,nt,nt,nt,nt,nt,nt,nt,
CC1=C(C(=O)N2CCOCC2)CC(CC(=O)NCc2cccs2)C(=O)N1Cc1ccc(F)cc1 (configuration not stated),nt,nt,-8%,5%,nt,nt,nt,nt,nt,nt,nt,nt,nt,
O=C(NCCc1ccc(Cl)cc1)c1ccc2c(c1)N(Cc1ccc(Cl)cc1)C(=O)CS2,26%,-6%,-12%,nt,-2%,14%,nt,nt,nt,nt,nt,nt,nt,
O=C(NC[C@H]1CCCO1)c1cccc2c1C(=O)c1ccc(-c3ccc(F)cc3OCc3ccccc3)cc1S2(=O)=O,nt,2%,-8%,-10%,-27%,-24%,nt,nt,nt,nt,nt,nt,nt,
C=CCSC1=N/C(=C\C=C\c2ccco2)C(=O)S1,2.5µM*,50µM*,3.5µM*,32µM*,14µM*,4.5µM*,21*,9.5*,21*,nt,19µM*,24µM*,5.4µM*,
NC1=NC(=O)/C(=C/c2ccc(-c3ccc(S(N)(=O)=O)cc3)o2)S1,?,?,22µM*,35µM*,79µM*,45µM*,34*,21*,54*,nt,19µM*,70%,11µM*,
O=C(O)c1ccccc1Nc1ccccc1C(=O)O,8%,-1%,-17%,-4%,-1%,1%[58.9 µM],nt,nt,nt,nt,nt,nt,nt,
O=C1CC(c2ccco2)CC(O)=C1C=Nc1cc(Cl)ccc1O (configuration not stated),20µM*,-19%,35µM*,?,?,?,42*,nt,30*,nt,22µM*,-20%,7.6µM*,

# From PubChem BioAssay
